Here are results for eight molecules from PubChem BioAssay (Tox21).

Results filed as inconclusive are left out. Active and inactive are the calls of the source. Unless noted, calls follow the shape of the dose curve; as a rule, active = well fitted curve in the direction sought with a large enough effect in the repeat runs; inconclusive = weak or mixed curves; inactive = no such curve, though single readings can be large; an effect the other way counts as inactive or inconclusive.

Assay [1] in a line: qHTS assay to identify small molecule antagonists of the sonic hedgehog signaling (Shh) pathway (AID 1259369; calls by dose curve; also: nearly all actives have a fitted effect of over 45% in size; also: potency is read from the fitted curve at half-maximal effect). An outline of the steps: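 NIH/3T3 stable Gli1-Luc clone, 2,000 cells/well, 4hr settle; cpd + conditioned medium 24hr; Luc reagent 30min RT; luminescence.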
For orientation: Quantitative high-throughput screening tests each substance at several concentrations.

In assay [2] the target is Estrogen receptor beta (Homo sapiens) (UniProt Q92731). The experiment in a line: qHTS assay to identify small molecule agonists of the estrogen receptor beta (ER-beta) signaling pathway (AID 1259377; active = well fitted activation curve with a large enough effect in the signal ratio in the repeat runs, not every such curve was filed as active; the % refers to the signal ratio). An outline of the steps:
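Agonist mode cell assay in GripTite HEK293T cells expressing an ER-beta fusion that drives beta-lactamase from an Upstream Activator Sequence; 16 hr compound exposure at 37C, then 2 h LiveBLAzer B/G FRET substrate at room temperature, fluorescence read-out.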

For assay [3] the target is unchanged. The experiment in a line: qHTS assay to identify small molecule antagonists of the estrogen receptor beta (ER-beta) signaling pathway (AID 1259378; active = well fitted inhibition curve with a large enough effect in the signal ratio in the repeat runs, not every such curve was filed as active; the % refers to the signal ratio). An outline of the steps: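 ER-beta-UAS-bla HEK293T cells in 2% charcoal-stripped FBS medium treated with compound plus 1nM final 17-beta-estradiol for 16 hr at 37C. Beta-lactamase reporter read by FRET substrate fluorescence after 2 hours at room temperature.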

Assay [4] can be described thus: qHTS assay to identify small molecule agonists of the androgen receptor (AR) signaling pathway in the presence of an antagonist - cell viability counter screen (AID 1259379).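 Also: MDA-kb2 human breast cancer cells carrying an MMTV luciferase reporter; series mostly up to about 92 µM; nearly all actives have a fitted effect of over 25% in size.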 The method, boiled down: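 MDA-kb2 viability measured by CellTiter-Fluor fluorescence in the same wells as the luciferase signal; nilutamide 3.0uM final; 15-point compound titration; 16 hr at 37C.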

Assay [5] can be described thus: qHTS assay to identify small molecule agonists of the estrogen receptor beta (ER-beta) signaling pathway - cell viability counter screen (AID 1259380). Also: nearly all actives have a fitted effect of over 30% in size. The method, boiled down: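 Measured: luminescence from CellTiter-Glo after 30 min at room temperature, added to wells already read for the LiveBLAzer FRET reporter (2 hr substrate); ER-beta-UAS-bla HEK293T cells had 16 hr compound treatment at 37C, 5% CO2.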

A short description of assay [6]: qHTS assay to identify small molecule antagonists of the estrogen receptor beta (ER-beta) signaling pathway - cell viability counter screen (AID 1259382). Also: series mostly up to about 92 µM; nearly all actives have a fitted effect of over 55% in size. An outline of the steps: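 Readout: luminescence, CellTiter-Glo, same wells as bla assay. System: ER-beta-UAS-bla GripTite HEK293T, 2% charcoal-stripped FBS. Exposure: compounds plus 1nM 17-beta-estradiol, 16 hr, 37C.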

The target of assay [7] is Estrogen receptor (Homo sapiens) (UniProt P03372). The experiment in a line: qHTS assay to identify small molecule agonists of the estrogen receptor alpha (ER-alpha) signaling pathway in the presence of an antagonist (AID 1259383; calls by dose curve; also: top concentration of the series differs between compounds; nearly all actives have a fitted effect of over 15% in size). An outline of the steps:
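Quantitative HTS confirmation: compounds titrated at 15 concentrations onto estrogen-deprived VM7Luc4E2 cells carrying a four-ERE luciferase construct, with ICI-182,780 present at 10.0nM final. Signal is luminescence after 22hr exposure.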

For assay [8], the target named is Thyrotropin receptor (Homo sapiens) (UniProt P16473). Kind of assay: qHTS assay to identify small molecule antagonists of the thyroid stimulating hormone receptor (TSHR) signaling pathway (AID 1259385; calls by dose curve; also: nearly all actives have a fitted effect of over 20% in size). An outline of the steps:
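TSHR-HEK293 cells (800/well) plated 18 h, then compounds with Ro20-1724 and TSH at 1.5 ng/mL final, 30 min at room temperature. cAMP quantified by HTRF (cAMP-d2/anti-cAMP-cryptate, 1 h); 15 concentrations in triplicate.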

Assay [9] in a line: qHTS assay to identify small molecule agonists of the estrogen receptor alpha (ER-alpha) signaling pathway in the presence of an antagonist - cell viability counter screen (AID 1259386).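 Also: cells exposed to compounds for 22 h at 37 °C before the viability read; nearly all actives have a fitted effect of over 30% in size.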 Also: potency is read from the fitted curve at half-maximal effect. An outline of the steps: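 The test measures whether compounds kill ER-alpha reporter cells (VM7Luc4E2) under antagonist co-treatment (ICI-182,780, 10.0nM). Fluorescence from CellTiter-Fluor is read after a 22hr exposure.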

The target of assay [10] is Progesterone receptor (Homo sapiens) (UniProt P06401). Kind of assay: qHTS assay to identify small molecule agonists of the progesterone receptor (PR) signaling pathway (AID 1346784; calls by dose curve; also: nearly all actives have a fitted effect of over 30% in size; also: potency is read from the fitted curve at half-maximal effect). The method, boiled down: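 Cells (PR-UAS-bla HEK 293T, GripTite) were plated in assay medium containing 2% charcoal-stripped FBS and incubated 6 hr. Test compounds in DMSO were added for 16 hr at 37C. FRET substrate was then loaded for 2 hr at room temperature before fluorescence reading.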
Sequence of Progesterone receptor (Homo sapiens) (P06401 whole entry, looked up): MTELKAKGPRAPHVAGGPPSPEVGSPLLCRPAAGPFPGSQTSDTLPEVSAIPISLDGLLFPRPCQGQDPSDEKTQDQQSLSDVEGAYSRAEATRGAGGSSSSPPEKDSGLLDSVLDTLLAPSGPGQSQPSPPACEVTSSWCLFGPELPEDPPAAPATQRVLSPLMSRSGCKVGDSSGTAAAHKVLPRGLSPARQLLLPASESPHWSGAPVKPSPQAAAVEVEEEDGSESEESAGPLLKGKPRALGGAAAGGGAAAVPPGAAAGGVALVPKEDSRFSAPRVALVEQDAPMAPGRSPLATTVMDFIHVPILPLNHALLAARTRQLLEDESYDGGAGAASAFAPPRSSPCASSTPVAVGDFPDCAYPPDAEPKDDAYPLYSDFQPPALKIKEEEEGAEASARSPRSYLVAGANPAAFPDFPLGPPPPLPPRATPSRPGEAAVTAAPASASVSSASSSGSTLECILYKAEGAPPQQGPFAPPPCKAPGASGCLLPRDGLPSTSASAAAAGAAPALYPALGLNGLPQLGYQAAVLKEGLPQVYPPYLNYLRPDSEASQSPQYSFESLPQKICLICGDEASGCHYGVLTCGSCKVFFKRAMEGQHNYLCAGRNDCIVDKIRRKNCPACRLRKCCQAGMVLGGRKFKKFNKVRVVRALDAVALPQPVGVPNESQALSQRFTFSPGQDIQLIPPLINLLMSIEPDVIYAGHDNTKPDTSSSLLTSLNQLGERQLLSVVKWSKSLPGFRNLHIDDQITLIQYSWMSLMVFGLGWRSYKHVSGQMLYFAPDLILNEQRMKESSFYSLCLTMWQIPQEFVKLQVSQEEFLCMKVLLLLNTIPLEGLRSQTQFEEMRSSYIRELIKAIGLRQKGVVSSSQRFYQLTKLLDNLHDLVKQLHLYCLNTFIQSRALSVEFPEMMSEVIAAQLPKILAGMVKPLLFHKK

Assay [11] has the same target. The experiment in a line: qHTS assay to identify small molecule antagonists of the progesterone receptor (PR) signaling pathway (AID 1346795; active = well fitted inhibition curve with a large enough effect in the signal ratio in the repeat runs, not every such curve was filed as active; the % refers to the signal ratio). The method, boiled down: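 Antagonist mode: compounds tested against 1 nM (final) promegestone stimulation in HEK293T cells expressing PR-UAS-bla reporter, 16 hr at 37C, 5% CO2; beta-lactamase activity detected via B/G FRET substrate after 2 hr at room temperature.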

The nature of assay [12]: qHTS assay to identify small molecule antagonists of the progesterone receptor (PR) signaling pathway - cell viability counter screen (AID 1346798). Also: series mostly up to about 92 µM; nearly all actives have a fitted effect of over 50% in size. An outline of the steps: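 Counter screen for cytotoxicity: viability of PR-UAS-bla HEK293T cells was measured with CellTiter-Glo luminescence following 16 hr compound exposure in the presence of R5020.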
Assay [13] is described as follows: qHTS assay to identify small molecule agonists of the progesterone receptor (PR) signaling pathway - cell viability counter screen (AID 1346799; calls by dose curve; also: nearly all actives have a fitted effect of over 45% in size). An outline of the steps:
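Cells (PR-UAS-bla HEK293T) are plated at 3,000/well in 2% charcoal-stripped FBS medium, rested 6 hr, dosed and incubated 16 hr at 37C. CellTiter-Glo is then added and luminescence measured after 30 min at room temperature.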

Assay [14] is described as follows: qHTS assay to identify small molecule antagonists of the TGF-beta/Smad signaling pathway - cell viability counter screen (AID 1346824). Also: nearly all actives have a fitted effect of over 50% in size. The method, boiled down:
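SBE-bla HEK 293T cells, incubated overnight, then compound plus 0.25 ng/mL TGF-beta1 (stock added) for 5 hr at 37 C. Viability was read in the same wells by CellTiter-Glo luminescence after 30 min at room temperature.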

Assay [15] can be described thus: qHTS assay to identify small molecule agonists of the TGF-beta/Smad signaling pathway - cell viability counter screen (AID 1346829). Also: top concentration of the series differs between compounds; nearly all actives have a fitted effect of over 45% in size. An outline of the steps:
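Compound-treated SBE-bla HEK 293T cells (5 hr, 37 C) were assessed for viability with CellTiter-Glo in parallel with the reporter read.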

Assay [16] in a line: qHTS assay to identify small molecule agonists or antagonists of the thyroid stimulating hormone receptor (TSHR) signaling pathway - wild type cell line counter screen (AID 1259384; calls by dose curve). An outline of the steps: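 Wild-type Hek293 cells, 800/well, 18 h at 37C, then compound with Ro20-1724 for 30 min RT. cAMP by HTRF (cAMP-d2/anti-cAMP cryptate), 1 h RT, fluorescence read. 15 concentrations, triplicates.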

The nature of assay [17]: qHTS assay to identify small molecule agonists of the TGF-beta/Smad signaling pathway (AID 1346859; active = well fitted activation curve with a large enough effect in the signal ratio in the repeat runs, not every such curve was filed as active; the % refers to the signal ratio; also: series mostly up to about 77 µM). An outline of the steps:
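Reporter line: HEK 293T with stably integrated SBE-controlled beta-lactamase. Compound exposure lasts 5 hr at 37 C and 5% CO2; substrate loading follows for 2 hr at room temperature, with emission read at 460 and 530 nm.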

Assay [18] deals with Thyrotropin-releasing hormone receptor (Homo sapiens) (UniProt P34981). The experiment in a line: qHTS assay to identify small molecule agonists of the thyrotropin-releasing hormone receptor (TRHR) signaling pathway (AID 1346891; calls by dose curve;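 also: HEK293 cells expressing TRHR with calcium dye readout; series mostly up to about 58 µM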). The method, boiled down: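 Cells: TRHR-Hek293, seeded and incubated 18 h. Dye loading: 2 h at 37 °C. Compound added from DMSO stock by pin tool. Read-out: kinetic calcium fluorescence over 3 min.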
Sequence of Thyrotropin-releasing hormone receptor (Homo sapiens) (P34981 whole entry, looked up): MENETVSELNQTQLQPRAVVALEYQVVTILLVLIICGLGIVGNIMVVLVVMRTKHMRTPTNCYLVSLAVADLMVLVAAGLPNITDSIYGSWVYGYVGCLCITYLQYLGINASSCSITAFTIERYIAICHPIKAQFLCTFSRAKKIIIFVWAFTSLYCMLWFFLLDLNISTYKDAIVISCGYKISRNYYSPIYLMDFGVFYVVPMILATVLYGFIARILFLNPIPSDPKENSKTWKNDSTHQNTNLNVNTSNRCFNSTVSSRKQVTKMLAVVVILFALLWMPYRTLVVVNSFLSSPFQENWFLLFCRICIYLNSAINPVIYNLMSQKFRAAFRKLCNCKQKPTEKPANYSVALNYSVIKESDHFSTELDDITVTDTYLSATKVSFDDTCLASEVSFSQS

Assay [19] shares this target. The experiment in a line: qHTS assay to identify small molecule antagonists of the thyrotropin-releasing hormone receptor (TRHR) signaling pathway (AID 1346877; active = well fitted inhibition curve with a large enough effect in the repeat runs, not every such curve was filed as active; also: series mostly up to about 51 µM). The method, boiled down: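 Overnight-plated (18 h, 37 °C) HEK293 cells expressing TRHR were dye-loaded 2 h, treated with compound, then stimulated with TRH at 1 nM final. Fluorescence intensity was captured every second for 3 min.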

Sequence of Estrogen receptor beta (Homo sapiens) (Q92731 whole entry, looked up, the tested form may be a part): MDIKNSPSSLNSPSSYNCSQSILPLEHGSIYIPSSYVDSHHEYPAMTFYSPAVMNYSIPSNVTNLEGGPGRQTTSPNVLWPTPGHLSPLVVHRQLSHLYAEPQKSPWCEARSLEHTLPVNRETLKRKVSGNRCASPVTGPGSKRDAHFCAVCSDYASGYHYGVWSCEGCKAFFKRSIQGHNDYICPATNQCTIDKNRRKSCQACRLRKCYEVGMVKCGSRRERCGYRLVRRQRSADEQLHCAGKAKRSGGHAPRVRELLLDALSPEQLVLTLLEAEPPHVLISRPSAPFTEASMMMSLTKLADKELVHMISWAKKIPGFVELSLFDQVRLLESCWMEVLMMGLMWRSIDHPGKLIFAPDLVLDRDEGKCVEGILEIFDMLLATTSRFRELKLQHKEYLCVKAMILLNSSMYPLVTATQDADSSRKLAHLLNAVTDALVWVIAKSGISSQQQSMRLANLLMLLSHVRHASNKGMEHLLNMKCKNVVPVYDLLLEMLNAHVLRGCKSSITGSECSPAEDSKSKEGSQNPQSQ
Sequence of Thyrotropin receptor (Homo sapiens) (P16473 whole entry, looked up): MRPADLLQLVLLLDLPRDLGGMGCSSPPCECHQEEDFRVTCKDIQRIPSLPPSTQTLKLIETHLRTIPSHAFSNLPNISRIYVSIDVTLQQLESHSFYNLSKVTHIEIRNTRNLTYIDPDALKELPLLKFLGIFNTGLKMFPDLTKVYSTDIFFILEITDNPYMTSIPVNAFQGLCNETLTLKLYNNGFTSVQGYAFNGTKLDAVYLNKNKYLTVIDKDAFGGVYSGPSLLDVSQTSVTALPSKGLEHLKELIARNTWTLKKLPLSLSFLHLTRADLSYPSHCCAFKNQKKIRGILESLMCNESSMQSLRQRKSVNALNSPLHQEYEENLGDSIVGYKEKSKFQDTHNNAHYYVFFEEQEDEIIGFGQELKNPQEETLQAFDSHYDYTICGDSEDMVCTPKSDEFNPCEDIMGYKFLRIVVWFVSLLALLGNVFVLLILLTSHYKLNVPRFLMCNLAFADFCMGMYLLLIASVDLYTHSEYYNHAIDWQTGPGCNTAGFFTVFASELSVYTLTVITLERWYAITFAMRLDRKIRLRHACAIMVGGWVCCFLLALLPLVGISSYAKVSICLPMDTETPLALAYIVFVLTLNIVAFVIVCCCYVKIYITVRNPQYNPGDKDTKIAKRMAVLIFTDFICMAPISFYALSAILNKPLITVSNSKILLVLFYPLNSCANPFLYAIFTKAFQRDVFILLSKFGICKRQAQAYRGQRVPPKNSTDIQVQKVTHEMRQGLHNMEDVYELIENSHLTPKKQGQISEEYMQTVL
Sequence of Estrogen receptor (Homo sapiens) (P03372 whole entry, looked up): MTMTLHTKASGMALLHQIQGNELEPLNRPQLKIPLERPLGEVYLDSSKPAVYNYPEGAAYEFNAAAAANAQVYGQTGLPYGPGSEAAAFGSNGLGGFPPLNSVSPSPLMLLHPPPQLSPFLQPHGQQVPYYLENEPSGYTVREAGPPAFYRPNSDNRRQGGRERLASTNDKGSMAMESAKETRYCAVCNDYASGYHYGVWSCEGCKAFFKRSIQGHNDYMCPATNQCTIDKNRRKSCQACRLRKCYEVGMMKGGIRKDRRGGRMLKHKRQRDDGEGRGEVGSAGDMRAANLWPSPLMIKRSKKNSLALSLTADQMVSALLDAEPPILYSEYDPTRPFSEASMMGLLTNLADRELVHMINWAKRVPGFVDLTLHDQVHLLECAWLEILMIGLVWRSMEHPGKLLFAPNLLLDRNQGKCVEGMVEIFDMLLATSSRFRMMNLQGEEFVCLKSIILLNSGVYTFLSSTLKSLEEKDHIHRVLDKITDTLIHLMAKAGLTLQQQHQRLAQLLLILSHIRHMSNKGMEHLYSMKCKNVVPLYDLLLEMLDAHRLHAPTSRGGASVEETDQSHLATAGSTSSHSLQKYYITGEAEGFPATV

Take `CC1(C)O[C@@H]2C[C@H]3[C@@H]4C[C@H](F)C5=CC(=O)C=C[C@]5(C)[C@H]4[C@@H](O)C[C@]3(C)[C@]2(C(=O)CO)O1`: the Potency result in assay [1], in [2], in [3], in assay [4], in assay [5] and in assay [6] was “inactive” in each case. The Potency entry in assay [7], in assay [8], in [9], in [11], in assay [12] and in assay [13] was “inactive” each time. Further, the Potency entry in [14] and in assay [15] was “inactive” in each case. Moreover, in assay [10], the Potency is 0.0119 µM (active).
For the molecule `O[C@@H]1CO[C@H]2[C@@H]1OC[C@@H]2O`, the Potency result in [1], in [2], in [3], in [4], in [5] and in assay [6] was “inactive” each time. In addition, the Potency result in [7], in [8], in [9], in [10], in assay [11] and in assay [12] was “inactive” each time. The Potency result in assay [13], in assay [14], in assay [17] and in assay [18] was “inactive” throughout. The molecule was called inactive in assay [16].
As for `CCN(CC)CCNC(=O)COc1ccc(OC)cc1`, the Potency entry in assay [1], in assay [2], in [3], in assay [4], in assay [5] and in assay [6] was “inactive” throughout. The Potency entry in [7], in assay [9], in assay [12], in assay [13], in assay [14] and in [15] was “inactive” each time. Moreover, the Potency entry in assay [17] and in assay [18] was “inactive” in each case.
Consider `CC(=O)c1ccc([N+](=O)[O-])cc1`, for which the Potency result in assay [1], in assay [2], in [3], in [4], in [5] and in [6] was “inactive” each time. For the same molecule, the Potency entry in assay [8], in assay [9], in [10], in assay [12], in assay [13] and in assay [14] was “inactive” in each case. Also, the Potency entry in assay [15] and in assay [17] was “inactive” in each case.
Consider `Oc1cccc(O)c1O`, for which the Potency is 15.2 µM (active) in assay [1] and 68 µM (active) in assay [9]. In addition, the Potency result in [2], in [3], in [4], in [5], in assay [6] and in assay [7] was “inactive” each time. The Potency result in assay [10], in assay [11], in assay [12], in assay [13], in assay [14] and in [17] was “inactive” throughout. For the same molecule, in assay [18], the Potency result was “inactive”. In addition, the molecule was called inactive in assay [16] and in [19].
In the case of `CO[C@]1(NC(=O)CSC(F)F)C(=O)N2C(C(=O)O)=C(CSc3nnnn3CCO)CO[C@H]21`, the Potency entry in assay [1], in assay [2], in assay [3], in assay [4], in assay [5] and in assay [6] was “inactive” in each case. Further, the Potency result in [7], in assay [9], in assay [10], in assay [12], in [13] and in assay [14] was “inactive” throughout. Also, the Potency entry in assay [15], in assay [17] and in [18] was “inactive” throughout. The result in [16] and in assay [19] was inactive.
As for `C=C(C)C(=O)OCCOCCOC(=O)C(=C)C`, the Potency entry in assay [1], in assay [2], in assay [3], in assay [4], in assay [5] and in assay [6] was “inactive” in each case. Further, the Potency result in assay [7], in assay [9], in assay [10], in [11], in assay [12] and in assay [13] was “inactive” throughout. Also, the Potency entry in assay [14], in assay [17] and in assay [18] was “inactive” throughout. Besides, in [19], the call was inactive.
As to `COc1cc(C(=O)NCCCCCC(=O)O)cc(OC)c1OC`, the Potency entry in [1], in [2], in assay [3], in [4], in [5] and in assay [6] was “inactive” throughout. The Potency entry in assay [7], in assay [8], in [9], in assay [10], in assay [11] and in assay [12] was “inactive” throughout. For the same molecule, the Potency entry in assay [13], in assay [14], in assay [15], in assay [17] and in assay [18] was “inactive” each time. Besides, the molecule was classed as inactive in assay [16] and in assay [19].
